Compound activity from PubChem.
Shown are actives, neighbours in structure and some others; about 2% of the full set was active somewhere.
ClpP mod: qHTS Assay for Activators of ClpP; ATP-dependent Clp protease proteolytic subunit (Bacillus subtilis (strain 168)), P80244; purified B. subtilis ClpP, FRET peptide cleavage, 20 min; Potency, µM (top dose mostly 57.5 µM), inactives show top-dose activity change, negative = active; 340,000 compounds, 1.9% hits; active means well fitted falling curve with a large enough effect; inconclusive means small, poorly fitted or top-dose-only effect; inactive means no such curve, though single readings can be large or run the other way; further: potency means the concentration at half of the fitted maximal effect; the source files actives as falling curves though it sought activators and does not explain the sign; nearly all actives have a fitted effect of over 65% in size
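ClpP 10 microg/mL final, pH 8 Tris/KCl buffer with BSA, glycerol, Tween-20; compound pinned in; FRET-FV substrate; RT 20 min; Ex320/Em430; ΔFRET vs ADEP 5.8 microM, DMSO, no enzyme.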
PKM2 activator: qHTS Assay for Activators of Human Muscle isoform 2 Pyruvate Kinase | purified PKM2, Kinase-Glo ATP luminescence, activation; response scale: 0% is enzyme alone, no compound | Potency, µM (highest dose often 57.5 µM), without a hit: at the top dose activation, most hits filed as activators | 260,000 compounds, 0.34% hits; further: potency means the concentration at half of the fitted maximal effect; on the % scale 0 is the no-effect control and ±100 the full control effect; nearly all actives have a fitted effect of over 55% in size
Target sequence (P14618 whole entry, looked up, canonical isoform): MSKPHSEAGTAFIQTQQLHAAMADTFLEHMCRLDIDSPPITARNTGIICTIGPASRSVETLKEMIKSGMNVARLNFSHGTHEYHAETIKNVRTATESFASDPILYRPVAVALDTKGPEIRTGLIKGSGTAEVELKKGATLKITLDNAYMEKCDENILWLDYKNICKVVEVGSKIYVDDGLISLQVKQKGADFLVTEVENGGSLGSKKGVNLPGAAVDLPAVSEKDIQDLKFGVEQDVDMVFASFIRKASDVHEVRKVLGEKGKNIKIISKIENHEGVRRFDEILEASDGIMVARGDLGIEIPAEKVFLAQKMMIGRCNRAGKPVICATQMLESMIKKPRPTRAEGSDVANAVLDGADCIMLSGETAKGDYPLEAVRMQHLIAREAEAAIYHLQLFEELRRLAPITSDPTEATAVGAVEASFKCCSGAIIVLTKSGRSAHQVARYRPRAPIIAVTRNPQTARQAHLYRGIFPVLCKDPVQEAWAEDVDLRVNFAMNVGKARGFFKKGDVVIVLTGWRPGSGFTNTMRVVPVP
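ATP formation by purified human PK-M2, quantified via coupled luciferase luminescence after 1 h at room temperature with 0.1 mM ADP and 0.5 mM PEP final.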
IL2 activator: qHTS of IL-2 Activators. 360,000 compounds, 0.065% hits. IL-2 activation reporter assay, cell-based qHTS; stimulated with anti-CD3/CD4/CD28 beads; in transgenic mouse T cells. activation, % (series mostly up to about 46 µM); in the data active means activation above about 50%; inconclusive means mostly about 30% to 49%; further: 0% is about no effect
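Readout: EGFP and DsRed signals by fluorescent plate cytometry. Unstimulated transgenic mouse T cells received compound 60 min before antibody-bead stimulation, then incubated 18 h at 37 degrees C.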
NPSR antagonist: qHTS Assay for Antagonists of the Neuropeptide S Receptor: cAMP Signal Transduction | Potency, µM (doses to about 38.3 µM), without a hit: top-dose activity change, negative = inhibition, hits mostly inhibitors | Q6W5P4 | AID 1461, 2008 | CHO-NPSR cells, cAMP TR-FRET, antagonist mode | 220,000 compounds, 1% hits; further: potency means the concentration at half of the fitted maximal effect; on the % scale 0 is the no-effect control and ±100 the full control effect; nearly all actives have a fitted effect of over 50% in size
ClpP inh valid: qHTS Assay for Activators of ClpP: Hit Validation of Inhibitors | shares compounds with ClpP mod | purified B. subtilis ClpP, FRET-FV substrate cleavage, 20 min | Potency, µM (highest dose often 57.5 µM), without a hit: top-dose activity change, negative = inhibition, actives largely listed as inhibitors | 470 compounds, 40% hits; further: potency means the concentration at half of the fitted maximal effect; on the % scale 0 is the no-effect control and ±100 the full control effect; nearly all actives have a fitted effect of over 70% in size
Starred values were filed as active, the others as inactive; [ ] = dose if it differs, or a comment. Unless noted, the call rests on the fitted dose curve; in most records, active means well fitted curve in the direction sought with a large enough effect; inconclusive means small, poorly fitted or top-dose-only effect, or another doubt; inactive means no such curve, though single readings can be large; an effect the other way counts as inactive or inconclusive.

COc1c(C)cc(C(O)c2ncc(-c3ccccc3C(F)(F)F)[nH]2)cc1C (stereo not drawn) was read as ClpP mod -4% and IL2 activator -1.
CC(=O)N1CCN(c2ccc(NC(=O)c3ccc([N+](=O)[O-])o3)cc2Cl)CC1 was read as PKM2 activator 8% and IL2 activator 2.
Screening O=C(NC1CCCc2ccccc21)c1ccc2c(c1)OCO2 (stereo not drawn) returned ClpP mod -8%, PKM2 activator 0%, IL2 activator 0 and NPSR antagonist -11%.
Screening COc1ccc(-c2nc(NC(=O)c3ccc(OCC(=O)Nc4ccc(F)cc4)c(OC)c3)sc2C)cc1 returned ClpP mod 144%, PKM2 activator 2%, IL2 activator -1, NPSR antagonist 10µM* and ClpP inh valid 19µM*.
Screening CCCC/S(CC1CC1(Cl)Cl)=N\S(=O)(=O)c1ccc(C)cc1 (stereo not drawn) returned ClpP mod 0%, PKM2 activator -13%, IL2 activator -1 and NPSR antagonist -14%[46.1 µM].
Screening Fc1ccccc1N1CCN(c2nnc(C(F)(F)F)c3nnn(Cc4ccccc4)c23)CC1 returned ClpP mod 7.9µM* and ClpP inh valid 19µM*.
Clc1cc2nc3ccccn3c2cc1Cl was read as ClpP mod 8.9µM*, PKM2 activator 0%, IL2 activator 0, NPSR antagonist 10%[46.1 µM] and ClpP inh valid 19µM*.
Screening Cc1ccc(CC(=O)N2CCN(c3cccc(C(F)(F)F)c3)CC2)cc1 returned ClpP mod 10µM*, PKM2 activator 1%, IL2 activator 1, NPSR antagonist inconclusive and ClpP inh valid 0%.
Screening O=C(Nc1ccc2nc(SCC(=O)N3CCc4ccccc43)sc2c1)c1ccc(F)cc1 returned ClpP mod 416% and ClpP inh valid 24µM*.
Screening COc1cccc2c1cc1c(=O)n(CC(=O)N3CCN(c4ccccc4F)CC3)nc(C)n12 returned ClpP mod 7.9µM* and ClpP inh valid 3.1µM*.
Screening Cc1nn(C)cc1NC(=O)c1nn(C)cc1[N+](=O)[O-] returned ClpP mod -1%, PKM2 activator -6%, IL2 activator -1 and NPSR antagonist 9%.
`CN(CC(=O)Nc1ccc(Cl)c(Cl)c1)C(=O)CNC(=O)Cc1ccccc1` gave ClpP mod -7% and IL2 activator -3.
For Cc1ccc(NC(=O)c2ccc(NC(=O)c3ccccc3)cc2)cc1C the results were ClpP mod 202%, PKM2 activator 4%, IL2 activator 1 and ClpP inh valid 24µM*.
CN(C)c1cc(NC(=O)CNC(C)(C)C)c2ccccc2n1 was read as ClpP mod 4%, PKM2 activator inconclusive, IL2 activator 0 and NPSR antagonist 10%.
Screening Cc1noc(C)c1NC(=O)N(C)C[C@H]1Oc2ccc(NS(=O)(=O)c3ccc(F)cc3)cc2C(=O)N([C@H](C)CO)C[C@@H]1C returned ClpP mod 2% and IL2 activator 0.
Screening COc1ccc(Cn2ccc3nc(C)c(C(=O)NCc4ccc(SC)cc4)cc3c2=O)cc1 returned ClpP mod 184% and ClpP inh valid 24µM*.
For COc1ccc(CCNc2cc(C)nc3c(-c4ccc(Cl)cc4)cnn23)cc1OC the results were ClpP mod 8.9µM*, PKM2 activator 9%, IL2 activator -1, NPSR antagonist -31% and ClpP inh valid 24µM*.
For COc1ccccc1OCC(O)Cn1c(=N)n(Cc2ccccc2)c2ccccc21 (stereo not drawn) the results were ClpP mod -6%, PKM2 activator -12%, IL2 activator -4 and NPSR antagonist 4%[46.1 µM].
`COc1ccc2c(c1)CCc1c(C(=O)Nc3cc(C)n(Cc4ccc(Cl)cc4)n3)noc1-2` gave ClpP mod 60%, PKM2 activator 8%, IL2 activator -1, NPSR antagonist -22%[46.1 µM] and ClpP inh valid -17%.
Screening O=C(COc1ccc([N+](=O)[O-])cc1)Nc1cc(S(=O)(=O)N2CCCCC2)ccc1N1CCCCC1 returned ClpP mod -2% and IL2 activator 0.
CCc1cc(N2CCOCC2)cc2c1[nH]c1ccccc12 was read as ClpP mod 10µM*, PKM2 activator 5%, IL2 activator -2, NPSR antagonist -9%[46.1 µM] and ClpP inh valid 17µM*.
For c1ccc2c(c1)NC1(CCCCC1)n1c-2nc2ccccc21 the results were ClpP mod 2.5µM*, PKM2 activator inconclusive, IL2 activator 1, NPSR antagonist inconclusive and ClpP inh valid 14µM*.
For CCOc1ccccc1NC(=O)COc1coc(CN2CCc3ccccc3C2)cc1=O the results were ClpP mod inconclusive and IL2 activator 1.
CCOc1ccc(CC(=O)Nc2c(C(=O)Nc3ccccc3)oc3ccccc23)cc1OCC was read as ClpP mod 231%, PKM2 activator -1%, IL2 activator -1, NPSR antagonist 18%[46.1 µM] and ClpP inh valid inconclusive.
Screening O=C1c2ccccc2NC(c2ccc(F)cc2)N1Cc1ccco1 (stereo not drawn) returned ClpP mod inconclusive, PKM2 activator 12%, IL2 activator 0 and NPSR antagonist -21%[46.1 µM].
Screening Cc1cccc(OCC(=O)Nc2ccc3oc(-c4ccccc4F)nc3c2)c1 returned ClpP mod 5%.
Cc1ccc(NS(=O)(=O)c2cccc(C(=O)N3CCCCC3)c2)cc1 was read as ClpP mod 77%, IL2 activator -4 and ClpP inh valid 0%.
CCOc1cc(NC(=S)NCCCN2CCOCC2)c(OCC)cc1NC(=O)c1cccc(F)c1 was read as PKM2 activator 0%, IL2 activator 0 and NPSR antagonist -9%.
Screening CC(C)N1CCOC1c1ccccc1 (stereo not drawn) returned ClpP mod 7.9µM*, IL2 activator 3 and ClpP inh valid -1%.
`CCOC(=O)[C@]12CCCC=C1N(CCC1=CCCCC1)C(=O)[C@H](CC(=O)NCC13CC4CC(CC(C4)C1)C3)C2` gave ClpP mod -2% and IL2 activator -1.
For CCOc1ccc(-c2cn3c(n2)sc2cc(C(=O)N4CCCC(C)C4)ccc23)cc1 (stereo not drawn) the results were ClpP mod -26%.
Screening COCCCNC(=O)c1cn(CCOC)c(=O)c2c1c1ccccc1n2C returned ClpP mod 4% and IL2 activator -2.
For COc1ccc(NC(=O)c2ccco2)cc1NC(=O)c1cc2ccccc2o1 the results were ClpP mod 80%, PKM2 activator -5%, IL2 activator -1, NPSR antagonist -16%[46.1 µM] and ClpP inh valid 19µM*.
Screening Cc1cc(C)cc(NC(=O)CSc2n[nH]c(-c3cccnc3)n2)c1 returned IL2 activator 1.
